Screening results deposited in PubChem by several laboratories.
Only some compounds are listed: those with a hit (about 3% of all), similar ones and a draw of the others.
ABHD5-PLIN5 inh: blocks binding of human ABHD5 to perilipin-5. Split G. princeps luciferase complementation, luminescence, 4 h. 360,000 tested, 0.78% active. AID 602281. inhibition, % at 4 µM. Q00G26+Q8WTS1;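 active = inhibition above the mean inhibition across every tested compound plus 3 SD, cut at about 22% in these data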
Target sequence (Q00G26 whole entry, looked up): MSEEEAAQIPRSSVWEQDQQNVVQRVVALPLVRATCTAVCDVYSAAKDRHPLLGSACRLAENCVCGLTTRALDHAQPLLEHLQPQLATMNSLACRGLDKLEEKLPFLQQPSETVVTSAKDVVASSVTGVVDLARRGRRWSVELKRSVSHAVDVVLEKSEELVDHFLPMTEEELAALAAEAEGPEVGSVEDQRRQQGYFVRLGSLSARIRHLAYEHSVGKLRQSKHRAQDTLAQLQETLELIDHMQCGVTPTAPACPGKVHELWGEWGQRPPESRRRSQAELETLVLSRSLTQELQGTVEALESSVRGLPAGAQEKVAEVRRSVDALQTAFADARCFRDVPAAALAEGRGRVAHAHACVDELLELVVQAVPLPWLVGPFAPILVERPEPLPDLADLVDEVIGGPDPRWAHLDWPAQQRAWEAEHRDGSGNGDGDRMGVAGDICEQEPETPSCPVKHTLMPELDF
Target sequence (Q8WTS1 whole entry, looked up): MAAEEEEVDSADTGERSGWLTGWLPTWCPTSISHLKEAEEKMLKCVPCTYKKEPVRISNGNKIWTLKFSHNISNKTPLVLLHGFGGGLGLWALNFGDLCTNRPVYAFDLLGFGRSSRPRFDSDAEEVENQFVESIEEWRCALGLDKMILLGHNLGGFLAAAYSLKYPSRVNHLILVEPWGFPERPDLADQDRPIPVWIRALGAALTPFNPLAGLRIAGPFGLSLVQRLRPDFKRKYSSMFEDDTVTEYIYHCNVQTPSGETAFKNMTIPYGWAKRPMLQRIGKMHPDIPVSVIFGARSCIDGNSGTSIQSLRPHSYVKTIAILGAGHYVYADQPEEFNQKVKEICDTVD
KKLEB cytotox: reduces viability of KKLEB cystic fibrosis airway cells; KKLEB CF airway cells viability, ATPlite luminescence, overnight; hits give low values; cells stimulated with P. aeruginosa culture filtrate; activity change (cytotoxicity), % at 5 µM; 360,000 tested, 0.36% active;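 active = corrected activity change at or below -50% at 5 µM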
MITF TRPM1 inh: inhibitors of MITF-driven TRPM1 promoter in melanoma cells. SK-MEL-5 TRPM1 promoter luciferase, 24 h. inhibition, % at 12.5 µM. 330,000 tested, 0.83% active. AID 488899;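 active = mean inhibition across replicates of 60% or more, whatever share of single replicates reaches that level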
CF NFkB block: blocks PAF-induced NF-kB reporter in cystic fibrosis cells; KKLEB NF-kB-GFP reporter, GFP fluorescence overnight; inhibition, % at 5 µM; 360,000 tested, 0.86% active; AID 588850;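 active = at least 50% inhibition at 5 µM, scaled per plate between neutral and stimulator controls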;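 note: PAF is a Pseudomonas aeruginosa culture filtrate used as stimulus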
Peg3 promoter: reduces Peg3 promoter-driven luciferase expression in HeLa; HeLa PEG-Prom luciferase reporter, luminescence, overnight; inhibition, % at 20 µM; AID 588405; 360,000 tested, 1.7% active;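 active = inhibition of at least 50% at 20 µM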
HIF-2a block: HIF-2a inhibition; 786-0 RCC cells HIF-2a reporter, luciferase luminescence, overnight; 360,000 tested, 0.72% active; inhibition, % at 18.8 µM;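 active = inhibition of the luminescence signal of 40% or more relative to plate controls, in a single-dose primary screen at 18.75 µM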
CF NFkB inh conf: CF NF-kB inhibition confirmation, single concentration; shares compounds with CF NFkB block; inhibition, % at 5 µM; 1,300 tested, 64% active; AID 602472; KKLEB CF airway cells, PAF-induced NF-kB-GFP fluorescence, overnight; in the data active = inhibition above about 40%;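 note: stimulus PAF is a Pseudomonas aeruginosa filtrate and not platelet activating factor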
Each line names hits and unclear results; the compound was inactive in the other large screens (follow-up assays come after a bar, where shown).

O=C(COC(=O)C12CC3CC(CC(O)(C3)C1)C2)Nc1cccc(Br)c1	none
COc1ccc(CC(N)c2csc(Nc3cc(Oc4ccccc4)ncn3)n2)cc1 (stereo not given)	none (no result: MITF TRPM1 inh)
c1cc2[nH]snc2c2nc(C3CC3)nc12	CF NFkB block 74.2 | CF NFkB inh conf 67.8
COCC(C)Nc1nc(C)c(C(C)=O)s1 (stereo not given)	none
CCN1CCN(Cc2ccc(NC(=O)c3ccc(C)c(NC(=O)c4cc(-c5ccc(Br)cc5)n[nH]4)c3)cc2C(F)(F)F)CC1	CF NFkB block 51 | CF NFkB inh conf 67
OC[C@@H]1CN(Cc2ccc(-c3ccccc3)cc2)C[C@H](n2cnc3c(N4CCCC4)ncnc32)O1	none (no result: MITF TRPM1 inh)
O=C(c1cncc(Br)c1)N1CCc2ccccc2C1	CF NFkB block 51 | CF NFkB inh conf 56
CN(Cc1cc(Cl)cc(Cl)c1O)Cc1c(O)ccc2ccccc12	CF NFkB block 59 | CF NFkB inh conf inactive
COc1ccc2[nH]c3c(c2c1)CC(C)NC3=O (stereo not given)	CF NFkB block 61 | CF NFkB inh conf 71
Oc1cc2c(cc1C(c1ccc(Br)cc1)N1CCCC1)OCO2 (stereo not given)	CF NFkB block 53 | CF NFkB inh conf inactive
O=C1/C(=C/c2cccnc2)CCc2c1[nH]c1ccccc21	CF NFkB block 70.5 | CF NFkB inh conf 84.3
CCC(=O)Nc1ccc(-c2ccc(N3CCC(C)CC3)nn2)cc1	none
Cc1c(NC(=O)c2cc(-c3cccs3)nc3ccccc23)c(=O)n(-c2ccccc2)n1C	CF NFkB block 65, Peg3 promoter 54 | CF NFkB inh conf 64
C=C1CCN(c2ccc(C(=O)NCCC)cc2[N+](=O)[O-])CC1	none
Nc1ncnc2c1ncn2[C@@H]1O[C@H](C(=O)N[C@H]2c3ccccc3C[C@H]2O)[C@@H](O)[C@H]1O	none (no result: MITF TRPM1 inh)
CC1CCc2c(sc3ncnc(NCCN4CCOCC4)c23)C1 (stereo not given)	none
CN(C)c1ccc(CNC(=O)C2Cc3c(-c4ccccc4Oc4ccccc4)ccnc3O2)cc1 (stereo not given)	none (no result: MITF TRPM1 inh)
CSc1ccc(CN2CCC(C)(Oc3ccc(-n4ccnc4)cc3)C2)cc1 (stereo not given)	none (no result: MITF TRPM1 inh)
CC(C)C[C@@H](CN1CCCC1CN1C(=S)NC[C@@H]1Cc1ccc(O)cc1)N1C[C@H](Cc2ccc(O)cc2)N(CC2CCCCCC2)C1=S (stereo not given in full)	CF NFkB block 52.4, Peg3 promoter 91.2 | CF NFkB inh conf 60.9
COc1ccc(OC)c(NC(=O)C2(C)CCN2Cc2ccsc2)c1 (stereo not given)	none (no result: MITF TRPM1 inh)
COc1cccc(-c2cc(NC=O)c3ncc(-c4cccc(C(=O)N(C)C)c4)n3c2)c1	none (no result: MITF TRPM1 inh)
Cc1nn(-c2ccccc2)c(C)c1C(=O)OC(C)C(=O)NC1CCCCC1C (stereo not given)	none
Nc1c(C(=O)Nc2ccccc2)sc2nc3c(c(-c4ccco4)c12)CCCC3	CF NFkB block 51 | CF NFkB inh conf inactive
CNC(=O)c1ccc(NC(=O)C2CCN(c3ncnc4sc(C)c(C)c34)CC2)cc1	CF NFkB block 59.6 | CF NFkB inh conf 60.0
CC1(c2ccccc2)NC(=O)N(CC(=O)Nc2ccccc2N2CCCC2)C1=O (stereo not given)	none
Cc1cc(N2CCOCC2)c2c(N)c(Br)cc(C)c2n1	CF NFkB block 66 | CF NFkB inh conf 97
O=C(c1cccc(NS(=O)(=O)c2ccc(F)c(F)c2)c1)N1CCN(C(c2ccccc2)c2ccccc2)CC1	CF NFkB block 50 | CF NFkB inh conf inactive
O=C(Nc1ccc(Cl)cc1)Nc1cc([N+](=O)[O-])ccc1F	none
CCCCNC(=O)C1(C)CCN1Cc1ccc(C(=O)OCC)cc1 (stereo not given)	none (no result: MITF TRPM1 inh)
